FGF22 binding: binders of human FGF22 protein, primary screen, FGF22 synaptogenesis inhibitor project, biophysical, thermal shift, single point. activity (Tm shift, normalised), % at 9.99 µM. recombinant FGF22 thermal shift, SYPRO orange fluorescence; percent of sucrose octasulfate shift, DMSO zero. hit rate 1.5% among 340,000. AID 651658, 2012;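 active = mean Tm shift, scaled 0 neutral to 100 positive control, at about 1.3% or above, every replicate too, limit read from the data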
ADAM17 inh: ADAM17 inhibitors, primary screen, biochemical, QFRET. inhibition, % at 6.95 µM. Disintegrin and metalloproteinase domain-containing protein 17 (Homo sapiens), P78536. recombinant ADAM17, EDANS/DABCYL FRET peptide cleavage. AID 720648, 2013. hit rate 0.83% among 370,000;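 active = inhibition above the mean of compounds lying between control limits plus 3 SD, set per campaign, cut at about 8.5% in these data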;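 note: 0% = DMSO-only wells as the low control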
Target sequence (P78536 215-824 limits assumed): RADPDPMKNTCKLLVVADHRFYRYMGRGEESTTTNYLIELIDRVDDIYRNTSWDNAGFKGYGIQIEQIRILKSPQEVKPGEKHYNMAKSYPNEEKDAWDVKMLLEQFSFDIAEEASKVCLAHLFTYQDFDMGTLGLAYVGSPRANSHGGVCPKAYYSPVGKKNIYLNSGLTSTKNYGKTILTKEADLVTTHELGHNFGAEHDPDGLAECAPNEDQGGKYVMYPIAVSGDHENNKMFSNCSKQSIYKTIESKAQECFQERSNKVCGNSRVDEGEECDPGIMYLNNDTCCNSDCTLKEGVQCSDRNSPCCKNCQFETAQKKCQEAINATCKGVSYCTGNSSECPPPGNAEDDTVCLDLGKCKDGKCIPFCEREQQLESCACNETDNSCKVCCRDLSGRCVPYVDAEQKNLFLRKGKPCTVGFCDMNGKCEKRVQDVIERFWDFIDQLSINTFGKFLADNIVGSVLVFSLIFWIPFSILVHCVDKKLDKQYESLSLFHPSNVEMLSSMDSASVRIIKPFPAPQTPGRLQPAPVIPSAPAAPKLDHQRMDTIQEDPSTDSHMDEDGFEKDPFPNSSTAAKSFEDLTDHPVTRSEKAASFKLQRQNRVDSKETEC
rRNA inh HTS: reduced GFP signal of wild-type E. coli, primary screen, bacterial rRNA inhibitor project, GFP/RFP fluorescence, OD600, single point | E. coli WT GFP vs humanized-ribosome RFP mutants, 24 h; stronger effect = lower value; DMSO median 0, no signal -100 | GFP signal change (wild-type ribosome), % (test concentration not listed) | hit rate 1.6% among 350,000;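 active = significant combined selectivity score with lowered wild-type GFP, culture density cut under 30%, mutant RFP and density less affected; inactive = any of these conditions unmet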
ADAM10 inh: human ADAM10 inhibitors, primary screen, biochemical, QFRET, HTS. recombinant ADAM10, EDANS/DABCYL FRET peptide cleavage, 3 h. inhibition, % at 7 µM. hit rate 0.62% among 370,000;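 active = inhibition above a per-campaign cutoff equal to the mean of compounds falling between control-based bounds plus 3 SD, cut at about 20% in these data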;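 note: 0% = DMSO wells while the 100% control is not disclosed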
proKLK7 act: proKLK7 zymogen activators, primary screen, biochemical, fluorescence intensity. Kallikrein-7 (Homo sapiens), P49862. purified proKLK7, EDANS-DABCYL substrate fluorescence; 100% is mature enzyme control, 0% vehicle. activation, % at 7 µM. hit rate 0.9% among 370,000. AID 652039, 2013;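 active = activation above the mean of all tested compounds plus 3 SD, computed per campaign excluding outliers beyond control limits, cut at about 13% in these data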
An asterisk follows results filed as active; . = not tested or not shown; ! = repeats disagree. Most compounds without a hit are left out; they make up all but 3.8% or so of the library.

SMILES | FGF22 binding | ADAM17 inh | rRNA inh HTS | ADAM10 inh | proKLK7 act
CN1C[C@@H]2C(c3ccccc3)C3(c4ccc(C#N)cc4)CC2(C3)[C@H]1c1ccccc1 (some centres undefined) | 0 | 1 | -4 | 1 | 0
Cc1ccc(S(=O)(=O)N2C[C@H]3C(=O)C[C@@H](c4ccccc4F)N(S(=O)(=O)c4ccc(C)cc4)[C@H]3C[C@H]2c2cccc3ccccc23)cc1 | 43* | 2 | 6 | 4 | 0
COc1ccc(Cl)cc1S(=O)(=O)N1CCN(c2ccc(F)cc2)CC1 | . | 0 | . | 7 | 1
Cc1nc(-c2cccc(NC(=O)Cc3ccccc3)c2)cs1 | 43* | 2 | -32 | 6 | 0
C[C@H](CO)N1C[C@H](C)[C@H](CN(C)C(=O)Cc2ccccc2)OCCCC[C@H](C)Oc2ccc(NC(=O)C3CCCCC3)cc2C1=O | 0 | . | -1 | . | .
O=C(N[C@@H]1CC[C@@H](CCNS(=O)(=O)c2ccc(Cl)cc2)O[C@H]1CO)c1cccc(F)c1 | 0 | . | -3 | . | .
O=C(NNC(=S)NC(=O)c1ccco1)c1ccc(F)cc1 | 6.2* | 1 | . | 7 | 0
COc1ccc(S(=O)(=O)N[C@@H]2C=C[C@H](CC(=O)N3CCN(c4ccccc4)CC3)O[C@H]2CO)cc1 | 0 | . | 3 | . | .
CC(=O)Nc1ccc(Nc2nc(Cl)nc(Nc3ccc(NC(C)=O)cc3)n2)cc1 | 44* | -9 | 8 | 10 | 3
N#Cc1ccc(CO/N=C/c2ccccc2)cc1 | 44* | 3 | 17 | 5 | -1
COc1ccccc1NC(=O)N[C@H]1CC[C@H](CCNC(=O)Cc2ccccn2)O[C@H]1CO | 0 | . | 1 | . | .
COc1ccc(NC(=O)Nc2ccc3c(c2)C(=O)N([C@H](C)CO)C[C@@H](C)[C@@H](CN(C)Cc2ccc4c(c2)OCO4)OCCCC[C@H](C)O3)cc1 | 0 | 1 | -34*! | 2 | 0
O=C(CN1CCOCC1)Nc1nc(-c2ccc3c(c2)CCN3S(=O)(=O)c2ccccc2)cs1 | . | 5 | -11 | 16 | 0
Clc1ccccc1Cn1nnc2c(N3CCCC3)ncnc21 | . | -4 | . | -4 | 1
CC(C)(C)c1ccc(NC(=O)Nc2ccc(F)cc2)cc1 | 43* | 5 | -38 | 13 | 1
CCn1c(SCC(=O)N2CCCCCC2)nc2ccccc2c1=O | 0 | 0 | -8 | 5 | 0
CCCC(=O)NC(c1ccc(OC)c(OC)c1)c1cc(Cl)c2cccnc2c1O (centres undefined) | 43* | -4 | 10 | 13 | 0
CC(=O)n1cc(/C=N/NC(=O)c2ccccc2O)c2ccccc21 | 0 | -8 | -25* | -28 | 2
COc1cc(/C=C/C(=O)c2ccc([N+](=O)[O-])o2)ccc1O | 0 | -3 | -24* | 1 | 0
CCN(CCn1cccn1)C(=O)CCc1nnc(CCc2ccccc2OC)o1 | 44* | 0 | 9 | -4 | 0
O=S(=O)(c1ccccc1)c1nc(-c2ccccc2)oc1N1CCOCC1 | 43* | -5 | 4 | -1 | 0
O=C(C[C@@H]1CC[C@H]2[C@@H](COC[C@@H](O)CN2S(=O)(=O)c2cccc(F)c2)O1)Nc1ccc(-c2ccccc2)cc1 | -3 | . | -33 | . | .
COC(=O)c1cc(S(=O)(=O)NCC2CCN(C(=O)C(=O)c3cc4ccccc4o3)CC2)cs1 | 0 | -4 | -19* | 0 | 1
C/C=C/c1ccc2c(c1)O[C@@H](CN(C)C(=O)c1ccc(F)cc1)[C@H](C)CN([C@@H](C)CO)S2(=O)=O | 0 | . | -8 | . | .
CN(C)c1cccc2c1c(NC(=O)Nc1ccc(F)cc1F)nn2C | 0 | -12 | 11 | -18 | 0
SMILES | FGF22 binding | ADAM17 inh | rRNA inh HTS | ADAM10 inh | proKLK7 act
COc1ccccc1OCCOc1ccc(/C=C2\C(=N)N3N=C(S(C)(=O)=O)SC3=NC2=O)cc1 | 2.1* | -36 | -1 | -80 | -1
O=C(Nc1cccc(S(=O)(=O)N2CCCCC2)c1)c1ccc([N+](=O)[O-])o1 | 0 | 0 | -28* | 3 | 0
CCN(C(=O)COC(=O)c1cc2ccccc2cc1O)C1CCS(=O)(=O)C1 (centres undefined) | . | -4 | . | -7 | 9
CN1CCC(=NNC(=O)c2cn(-c3ccccc3)nc2-c2ccccc2)CC1 | 43* | 1 | 3 | 1 | -1
CC(C)c1ccc(Nc2nc(N3CCOCC3)nc(N3CCOCC3)n2)cc1 | 1.6* | 4 | 7 | -1 | 1
CC12CCC3c4ccccc4CCC3(CO1)C2 (centres undefined) | 43* | -2 | -3 | -1 | -1
O=C(C[C@@H]1C=C[C@@H](NC(=O)Nc2cc(F)ccc2F)[C@H](CO)O1)NCc1ccncn1 | 0 | . | 1 | . | .
O=C(NC(=S)Nc1ccc2ncccc2c1)c1ccccc1 | 0 | 0 | -21* | 4 | 0
CC1=CC(C)(C)NC(=S)N1c1ccc(C)cc1 | . | -3 | . | 2 | 0
C[C@H]1C/C=C\C[C@@H](c2ccc3c(c2)OCO3)NC(=O)[C@H](c2ccccc2)CC(=O)N1 | . | . | -1 | . | .
COc1cc(C(=O)Nc2ccc3c(c2)Cc2ccccc2-3)cc(OC)c1OC | 43* | 0 | . | -2 | 0
C[C@@H]1CN([C@@H](C)CO)C(=O)c2cc(NS(=O)(=O)c3ccc(F)cc3)ccc2O[C@H]1CN(C)C(=O)Nc1ccc(F)cc1 | 0 | . | -3 | . | .
Cc1oc2ccc(O)cc2c1C(=O)c1ccc(Br)cc1 | 0 | 8 | -23* | 10 | 0
O=C(c1ccncc1)N1CC2(C1)[C@H](c1ccccc1)[C@@H](CO)N2CC1CCOCC1 | -1 | . | 2 | . | .
COc1ccc(NC(=O)CCN2C(=O)c3ccccc3C2=O)c(OC)c1 | 0 | -2 | 6 | -6 | 0
COC(=O)[C@]1(C)N[C@H](CN(C)S(=O)(=O)c2ccc(F)cc2)[C@@H]2C(=O)N(Cc3ccccc3)C(=O)[C@@H]21 | 0 | -2 | -1 | 2 | 0
O=C(C[C@@H]1CC[C@H]2[C@@H](COC[C@@H](O)CN2CC2CCCCC2)O1)NCc1ccc(F)cc1 | 0 | . | -27 | . | .
O=C(Nc1ccccc1C(=O)N/N=C/c1ccc(O)cc1)c1ccccc1 | 0 | -3 | -30* | -6 | -1

Source: PubChem BioAssay (several laboratories)
